# According to ChEMBL document CHEMBL1156829:
# “And” between values parts separate entries of the source, which are not always exact repeats. Equal values may be shown once. In all, about 5,400 compounds were measured (“IFI”: median about 2, highest 2% from about 22 on). The list comes from a sample in which the highest values are over-represented; it also holds similar structures and randomly drawn compounds.
# Assay: NOVARTIS: Inhibition Frequency Index (IFI) - the number of HTS assays where a compound showed > 50% inhibition/induction, expressed as a percentage of the number of assays in which the compound was tested.
# Type: functional
row,SMILES,IFI
1,COC(=O)c1sc2nc(CN3CCC(C)CC3)ccc2c1NC(=O)c1ccc(C)s1,1.74%
2,CC(C)CC[n+]1ccccc1C=Cc1ccc(N(C)C)cc1,15.4%
3,Nc1ccc(-c2cc(N)n(-c3ccc(Oc4ccccc4)c(S(=O)(=O)O)c3)n2)cc1,1.83%
4,CC(=O)N(C1=C(N2CCOCC2)C(=O)c2ccccc2C1=O)c1cccc(Cl)c1,0%
5,O=C(Nc1ccc(C2=NCCN2)cc1)c1ccc(-c2ccc(C(=O)Nc3ccc(C4=NCCN4)cc3)cc2)cc1,4.4%
6,COc1ccc2c(c1)C(C)(CC#N)C(=O)N2C (centres undefined),1.51%
7,CCOC(=O)C1CCN(C(=O)c2cc(C(C)(C)C)nn2Cc2ccc(Cl)cc2Cl)CC1,1.63%
8,CCCCNC(=O)c1nn(-c2ccc(OC)cc2)c(=O)c2ccccc12,2.35%
9,CCOc1ccc(NC(=O)C2c3ccccc3C(=O)N(CC(C)C)C2c2cccs2)cc1 (centres undefined),6.25%
10,CCN1/C(=C/C=C/C2=[N+](C)c3ccc(C)cc3C2(C)C)C=Cc2ccccc21,28.6%
11,CN(C)c1ccc(/C=C/c2cccc[n+]2C)cc1,6.3%
12,OC1(c2ccc(Br)cc2)CCN(C2CCN(Cc3ccccc3)CC2)CC1,1.57%
13,COCCN1C(=O)c2ccccc2C(C(=O)Nc2cccc(C(F)(F)F)c2)C1c1cccs1 (centres undefined),9.09%
14,CCSC1=CC(=O)c2ccccc2C1=O,24.3%
15,CC1CCCCN1CCCNc1ncc(C(=O)NCCc2ccccc2)c(NCC2CCCO2)n1 (centres undefined),3.81%
16,CC(C)NC(=O)c1ccc2c(c1)N=C(c1ccccc1)N(C1CC1)C2,2.47%
17,COc1cccc2c1C(=O)C1C(O)=C3C(=C(O)C1C2=O)CC(O)(C(C)=NN=C1CC(C)(C)N(O)C(C)(C)C1)CC3OC1CC(C)(N)C(O)CO1 (centres undefined),21.4%
18,COc1cc(C2C(C(=O)OCC(C)C)=C(C)NC3=C2C(=O)CC(c2ccccc2)C3)cc(Br)c1O (centres undefined),4.65%
19,CCC(c1nc2ccccc2c(=O)n1CC)N1CCN(C(=O)Nc2ccccc2C(F)(F)F)CC1 (centres undefined),2.08%
20,CC[n+]1c(/C=C2\C=Cc3cc(C)ccc3N2C)ccc2cc(C)ccc21,15.4%
21,Brc1ccc(C=Nc2ccc(-c3nc4cc(-c5ccc6[nH]c(-c7ccc(N=Cc8ccc(Br)cc8)cc7)nc6c5)ccc4[nH]3)cc2)cc1,23.1%
22,CCN1C(=Cc2sc3ccc(O)cc3[n+]2CC)C=Cc2cc(C)ccc21,15.4%
23,CN(/C=C/C1=[N+](C)c2ccc(Cl)cc2C1(C)C)c1ccccc1,0%
24,Cc1cccc(C)c1NC(=O)N1CCN(C(=O)c2nc(-c3ccccc3)nc(C)c2C(=O)OC(C)C)CC1C (centres undefined),2.8%
25,CCC(=O)N1CCc2cc(Br)cc(S(=O)(=O)N3CC(C)CC(C)C3)c21 (centres undefined),0%

row,SMILES,IFI
1,Oc1ccc(-c2ccnc3cc(Cl)ccc23)cc1CNCC1(O)CCCCC1,2.59%
2,CCOc1ccccc1-n1c(SCC(=O)c2ccc(Cl)cc2)nc2[nH]ncc2c1=O,1.16%
3,COc1ccc(C(=O)C[N+]2=C(C)c3ccc(C)n3CC2)cc1,0%
4,Cc1ccc(Nc2nc3c(N)nnc(N)c3nc2Nc2ccc(C)cc2)cc1,2.98%
5,CCN1C(=Cc2sc3ccccc3[n+]2C)C=Cc2ccc(C)cc21,23.8%
6,S=C(NN=Cc1ccccn1)NC1CC2CC1C1C=CCC21 (centres undefined),32.5%
7,O=C(CN(CCN1CCOCC1)S(=O)(=O)c1ccccn1)N1CCN(C(c2ccccc2)c2ccccc2)CC1,0%
8,COc1ccc(S(=O)(=O)N=C2C=C(Nc3ccccc3OC)C(=O)c3ccccc32)cc1,23.1%
9,CCN1/C(=C/c2cccc[n+]2C)C=Cc2cc(C)ccc21,15.4%
10,c1ccc(CSc2scnc2[P+](c2ccccc2)(c2ccccc2)c2ccccc2)cc1,27.8%
11,FC(F)(F)c1cccc(Nc2nc3nonc3nc2Nc2ccc(Br)cc2)c1,22.2%
12,CCCCSc1oc(C)nc1[P+](c1ccccc1)(c1ccccc1)c1ccccc1,22.2%
13,Cc1ccc(-c2cc(-c3cc(Cl)ccc3O)on2)cc1,0%
14,Clc1ccccc1Nc1nc2nonc2nc1Nc1cccc(Br)c1,15.4%
15,CCN1/C(=C/c2sc3ccc(-c4ccccc4)cc3[n+]2CCO)C=Cc2ccccc21,7.14%
16,Cc1ccc(C=Cc2ccc(N(C)C)cc2)[n+](C)c1,15.4%
17,CC(=O)Nc1c(NCc2ccccc2)c2ccccc2sc1=O,2.17%
18,CCN1/C(=C/c2ccc3ccccc3[n+]2CC)Sc2cc(NC(C)=O)ccc21,8.33%
19,CCN1/C(=C/c2cccc[n+]2C)C=Cc2ccc(C)cc21,7.79%
20,c1ccc(-c2cc(N3CCOCC3)nc(-c3ccccn3)n2)nc1,15.4%
21,OC1=C2C(=Nc3ccccc3SC2c2ccccc2)c2ccccc21 (centres undefined),2.25%
22,CCOC(=O)c1ccc2c(c1)[n+](CC)c(/C=C/N(C)c1ccccc1)n2CC,7.41%
23,CCOC(=O)c1sc2nc(N)c(C#N)c(-c3cccs3)c2c1N,1.35%
24,CN(C)c1ccc(/C=C/C(=O)NC(=O)c2ccccc2O)cc1,10.6%
25,O=C1C(Nc2ccc(O)cc2)=CC(=NS(=O)(=O)c2cccs2)c2ccccc21,23.1%

row,SMILES,IFI
1,Oc1ccc(-c2cncc(NCc3ccccc3)n2)cc1,0%
2,CC[n+]1c(C)cc2c([nH]c3ccccc32)c1C,3.03%
3,Cc1ccc(C)c(S(=O)(=O)N=C2C=C(SCC(=O)O)C(=O)c3ccccc32)c1,6.25%
4,O=S(=O)(NCCCCNc1ccnc2cc(Cl)ccc12)c1ccc(F)cc1,1.85%
5,CCN1/C(=C/c2[se]c3ccccc3[n+]2CC)C=Cc2cc(OC)ccc21,19.6%
6,CSc1oc(-c2ccccc2)nc1C(N)=O,0%
7,Oc1c2c(nc3cc(-c4ccccc4)nn13)CCCC2,7.14%
8,COC(=O)c1cn([C@H]2C[C@@H](C(=O)NCc3ccc(OC)cc3)N(Cc3ccsc3)C2)nn1,1.98%
9,Nc1ccc(-c2nc3cc(-c4ccc5[nH]c(-c6ccc(N)cc6)nc5c4)ccc3[nH]2)cc1,27.3%
10,CCN1/C(=C/c2sc3ccc(OC)cc3[n+]2CC)C=Cc2cc(OC)ccc21,15.4%
11,CCCCNC1=CC(=O)C(=O)c2ccccc21,15.4%
12,CCCCOc1cccc(C(=O)N(Cc2cccs2)c2ccc(OC)cc2)c1,0%
13,COc1ccc2nc3cc(Cl)ccc3c(NCCN(CCN)CCN)c2c1,14.5%
14,CC(=O)NCCc1ccc(O)cc1,1.48%
15,Nc1c(C(=O)NCc2ccccc2)nnn1Cc1ccc(F)cc1Cl,0%
16,O=C(NC1CC1)C1CCN(c2cccc3c2C(=O)N(C2CCCCCCC2)C3=O)CC1,5.94%
17,CCOC(=O)c1c(C)[n+](-c2ccc(C)cc2)c(CC)c2cc(OC)c(OC)cc12,2.29%
18,COc1ccc(S(=O)(=O)N=C2C=C(Nc3ccc(O)cc3)C(=O)c3ccccc32)cc1,23.1%
19,COc1ccc(NC(=O)CCCCCn2c(SCc3cc(=O)oc4cc(O)ccc34)nc3ccsc3c2=O)cc1,0%
20,C=CC[n+]1c(C=C2C=CN(C)C=C2)sc2ccccc21,15.4%
21,O=C1N(c2ccccc2)C[C@@H]2C[C@@H](c3ccc4nonc4c3)N3CCC[C@@]123,7.69%
22,CCOC(=O)c1ccc(NCc2c(C)[nH]c(C(=O)OCC)c2C)cc1,0%
23,N=c1c2ccccc2nnn1-c1ccc(C(F)(F)F)cc1,2.53%
24,CCn1c(/C=C/N(C)c2ccccc2)[n+](CC)c2cc(Cl)ccc21,6.25%
25,COc1ccc(-c2nc(NC(=O)CS(=O)(=O)c3ccccc3)sc2C)cc1,0%

row,SMILES,IFI
1,NS(=O)(=O)c1ccc(CCNC(=O)/C=C/c2ccc3c(c2)OCO3)cc1,0%
2,CCN1C(=Cc2sc3ccccc3[n+]2C)C=Cc2cccc(C)c21,23.1%
3,CN(C)c1ccc(C(=C2C=CC(=[N+](C)C)C=C2)c2ccc(N(C)C)cc2)cc1,25.7%
4,COc1ccccc1NC1=CC(=NS(=O)(=O)c2ccc(F)cc2)c2ccccc2C1=O,15.4%
5,CC[C@@H](C(=O)[C@@H](C)[C@@H](O)[C@H](C)CCc1ccc(C)c(O)c1C(=O)O)[C@H]1O[C@](CC)([C@H]2CC[C@](O)(CC)[C@@H](C)O2)C[C@@H]1C,26.9%
6,CCOc1ccc(-c2nc(NC(=O)CS(=O)(=O)c3ccccc3)sc2C)cc1,0%
7,CC12C(=O)N(c3cccc(C(=O)O)c3)C(=O)C1C1c3ccccc3C2c2ccccc21 (centres undefined),0%
8,O=C1C(=Nc2cccc(C(F)(F)F)c2)c2ccccc2N1CN1CCc2ccccc2C1,0%
9,c1ccc(CSc2nc3ccncc3[nH]2)cc1,0%
10,c1ccc(CSc2nnc3c(n2)[nH]c2ccccc23)cc1,0% and 3.82%
11,Cc1c(C(=O)NCCN2CCCC2)cnn1-c1ncc2c(n1)-c1ccccc1SC2,2.59%
12,CCN1/C(=C/c2ccc3ccccc3[n+]2CC)Sc2sc3ccccc3c21,18.3%
13,N#Cc1ccc(NC(=O)c2cc(Cl)ccc2O)cc1,24.7%
14,Clc1ccc(C[n+]2cc(-c3ccccc3)n3c2CCC3)cc1Cl,3.77%
15,Nc1ccc(-c2nc3cc(Cc4ccc5[nH]c(-c6ccc(N)cc6)nc5c4)ccc3[nH]2)cc1,10.3%
16,CCN1/C(=C/c2sc3ccc(OC)cc3[n+]2CC)C=Cc2cc(C)ccc21,23.1%
17,CCOc1ccc(C(=O)C(CCC(C[N+]2(C)CCCCCC2)C(=O)c2ccc(OCC)cc2)C[N+]2(C)CCCCCC2)cc1 (centres undefined),0%
18,CC1CCN(S(=O)(=O)c2ccc(C(=O)Nc3sc4c(c3C(N)=O)CCN(C)C4)cc2)CC1,0%
19,O=C(CSc1oc(-c2ccc(Cl)cc2)nc1[P+](c1ccccc1)(c1ccccc1)c1ccccc1)c1ccccc1,21.4%
20,CCOC(=O)C1=C(CC)NC2=C(C(=O)CC(C)(C)C2)C1c1ccccc1F (centres undefined),4.6%
21,CCCC[n+]1c(C=C2C=Cc3ccccc3N2CC)sc2ccccc21,11.1%
22,COc1ccc(-c2c[n+](CC(=O)O[C@H]3C[C@H](C)CC[C@@H]3C(C)C)c3n2CCCCC3)cc1,21.9%
23,CCN(CC)c1ccc(C=NNC(=O)c2ccc(Nc3nc(-c4ccccc4)cs3)cc2)c(O)c1,27.3%
24,COc1ccc(-c2nc3cc(Cc4ccc5[nH]c(-c6ccc(OC)cc6)nc5c4)ccc3[nH]2)cc1,25.7%
